D2 ag-1: agonists of human D2 dopamine receptor. activation, % at 2 µM. 340,000 tested, 0.53% active. HEK293 T-REx D2 cells, calcium flux agonist mode. AID 485358;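 active = activation over 3 SD above normal in the single-dose calcium agonist read, cut at about 30% in these data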; also: 0% is about no effect
Target sequence (P14416 whole entry, looked up): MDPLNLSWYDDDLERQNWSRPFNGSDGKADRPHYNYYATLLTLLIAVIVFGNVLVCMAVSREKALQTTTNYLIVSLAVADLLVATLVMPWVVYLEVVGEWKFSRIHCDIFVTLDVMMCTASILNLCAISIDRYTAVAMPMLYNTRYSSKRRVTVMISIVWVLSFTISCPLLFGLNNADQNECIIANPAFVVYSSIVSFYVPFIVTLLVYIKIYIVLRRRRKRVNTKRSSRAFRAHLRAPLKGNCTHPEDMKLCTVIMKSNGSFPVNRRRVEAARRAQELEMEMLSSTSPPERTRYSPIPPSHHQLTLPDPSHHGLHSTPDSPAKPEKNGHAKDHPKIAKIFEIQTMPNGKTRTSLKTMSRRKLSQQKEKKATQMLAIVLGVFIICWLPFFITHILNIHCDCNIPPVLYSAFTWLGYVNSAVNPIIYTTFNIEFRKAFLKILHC
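HEK293 Trex D2 cells, tetracycline-induced, o/n 30 C 5% CO2; no-wash Ca dye, RT 30–90 min; 10-cycle baseline, 23 nl cpd added, kinetic Ca read 180 s; agonist hits = positive Ca response.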
D2 ag-2: human D2 receptor agonism in beta-arrestin assay; P14416; DiscoveRx PathHunter D2 beta-arrestin, luminescence, 90 min; 100% = 57 uM dopamine signal; activation, % (concentration not given with the values); 360,000 tested, 0.084% active; in the data active = activation above about 40%
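DiscoveRx PathHunter D2 beta-arrestin cells (2,100/well) attached overnight, then compound-stimulated 90 min at 37 C in HBSS/10 mM HEPES/0.1% Tween-20 buffer; beta-galactosidase complementation read by luminescence after 1 h at ambient temperature. Dopamine 57 uM final (EC100) as control.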
D2 antagonist: antagonizes the human D2 dopamine receptor; P14416; HEK293 TREx D2 cells, calcium flux, dopamine EC80; inhibition, % at 10 µM; 340,000 tested, 2% active; in the data active = inhibition above about 30%; inactive = below that, where a call was filed; also: 0% is about no effect
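Tetracycline-induced HEK293 TREx cells expressing D2 receptor forced-coupled to calcium signalling, loaded with no-wash calcium dye. Compounds added and calcium flux read 180 s, then dopamine added at EC80 and read a further 180 s.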
D2 PAM-1: positively modulates the human D2 dopamine receptor allosterically | P14416 | HEK293 T-REx D2, calcium flux, EC20 dopamine potentiation | potentiation, % at 10 µM | 340,000 tested, 0.34% active | AID 485347;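 active = potentiation over 3 SD above the plate norm, cut at about 30% in these data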; also: 0% is about no effect
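Calcium flux readout, no-wash dye, 1 read/s. Inducible HEK293 Trex D2 line, overnight 30 C. Compound alone 180 s (agonist flags), then EC20 dopamine, another 180 s to score potentiation.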
D2 PAM-2: potentiates the human D2 dopamine receptor allosterically. DiscoveRx D2 beta-arrestin cells, luminescence, 90 min; 100% = 57 uM dopamine signal. AID 624464. 360,000 tested, 0.23% active. potentiation, % (test concentration not listed). P14416; in the data active = potentiation above about 50%
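PathHunter beta-arrestin assay in DiscoveRx D2 cells. Compounds were added with an EC20 of dopamine (50 nM final) for 90 min at 37 deg C. Luminescence was read 1 h after detection reagent, with 57 uM dopamine as the EC100 control.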
* hit, by the source's call; ? = inconclusive; · = not tested or not shown. Hits are enriched below; roughly 2.4% of the tested compounds scored in any of these assays.

SMILES	D2 ag-1	D2 ag-2	D2 antagonist	D2 PAM-1	D2 PAM-2
O=C(c1ccccc1)N1CCN(CC(O)COc2ccc(Br)cc2)CC1 (stereo not given)	-5.3	-0.2	-0.4	-8.9	-46.8
CCN1CCN(c2nnc(-n3cccc3C(=O)NCc3ccccc3OC)s2)CC1	-0.3	·	·	-1.6	·
O=C(NCc1ccc(F)cc1)c1cnc(N2CCCCC2)c2ccccc12	-0.8	·	·	1.1	·
COc1ccc([N+](=O)[O-])cc1C(=O)C(=O)c1ccccc1	-1.0	-6.2	-4.5	18.2	-4.7
CCCCCCSc1ccc(-c2nc3ccc(C)cn3c2NCc2ccccc2)cc1OC	0.6	-9.1	1.7	-4.6	-7.2
Cc1ccc(OCC(=O)Nc2cccc(C(=O)OCc3cc(=O)n4c(C)csc4n3)c2)cc1	0.9	·	·	-6.2	·
C=CCc1cc(Cl)ccc1OCCNCCOC	0.2	-3.8	55.2*	-48.7	-23.1
COc1ccc(C2C(C(=O)c3cccs3)=C(O)C(=O)N2c2cccc(C)n2)cc1 (stereo not given)	-2.3	1.7	-1.8	14.0	-13.0
COc1ccc(/C(N)=N/OC(=O)c2ccc([N+](=O)[O-])c(C)c2)cc1OC	0.2	1.7	-10.8	-3.6	-5.1
CC(C)C[C@H]1C(=O)N2CCC[C@H]2[C@]2(O)O[C@](NC(=O)C3C=C4c5cccc6[nH]c(Br)c(c56)C[C@H]4N(C)C3)(C(C)C)C(=O)N12 (stereo not given in full)	·	52.2*	·	·	?
COc1ccc(S(=O)(=O)NC(C)C(=O)N2CCCC2)cc1C (stereo not given)	-0.2	0.7	32.4*	-11.5	-4.7
COc1ccc(N2CCN(C(=O)CCNS(=O)(=O)c3ccc(Br)s3)CC2)cc1	0.5	-0.6	3.1	86.0*	-5.7
COc1cc2oc(=O)c(CC(=O)N3CCCCC3)c(C)c2cc1OC	0.8	·	·	-6.0	·
O=C(O)Cc1ccc(-n2cccc2)cc1	-0.5	-0.1	37.1*	0.5	-5.6
Cc1cc(Nc2ccccc2)c2c([N+](=O)[O-])cc(C)c(C)c2n1	-0.7	-1.3	-14.4	39.5*	18.4
S=c1[nH]nc(-c2ccco2)n1Cc1ccccc1	-2.4	0.4	5.9	11.0	-10.2
O=C(c1ccco1)N(Cc1ccccc1)Cc1ccccn1	-0.8	1.2	56.6*	13.7	-5.4
Cc1ccc(N2CC(C(=O)Nc3ccc4c(c3)OCO4)CC2=O)cc1C (stereo not given)	-1.7	-1.9	0.5	31.4*	-4.6
O=C(COc1ccc(Cl)cc1Cl)NC(=O)N1CCCCC1	-1.8	0.6	32.2*	-23.1	-14.7
Cc1cccc(C)c1NC(=O)C1CCCN1S(=O)(=O)c1ccc(-c2ccc(=O)[nH]n2)s1 (stereo not given)	1.5	-3.3	-4.3	1.8	1.1
CCn1cnc2c1c(=O)n(Cc1csc(-c3ccccc3)n1)c(=O)n2Cc1ccccc1	1.0	-0.3	4.3	7.0	-0.9
Cc1cc(=O)oc2cc(OC(=O)c3cncc(Br)c3)ccc12	0.0	-5.6	30.8*	-7.8	-4.0
COc1ccc(C(=O)N/C(=C\c2cc(OC)c(OC)cc2[N+](=O)[O-])C(=O)NCCO)cc1	1.2	-0.1	38.7*	-12.2	2.4
CCCCN1C=C(C(C)=O)C(=O)CC1	·	1.1	·	·	·
O=C(c1ccc(F)cc1)C1CCN(C(=O)c2ccc(F)cc2)CC1	-0.5	-2.1	41.0*	1.3	1.1
SMILES	D2 ag-1	D2 ag-2	D2 antagonist	D2 PAM-1	D2 PAM-2
Cc1cc(C)c(NC(=O)CSc2nc(=O)n(Cc3cccnc3)c3c2CCC3)c(C)c1	0.2	·	·	3.7	·
CCc1cccc(NC(=O)Cn2nc3c4cc(F)ccc4n(Cc4cccc(C)c4)cc-3c2=O)c1	0.2	·	·	5.6	·
O=C(NC1CCCC1)c1ccc2c(c1)N(Cc1ccccc1)CCS2	-0.1	1.7	-5.8	-3.9	2.6
CC(CNC(=O)CN1C(=O)COc2ccc(S(=O)(=O)N3CCCCCC3)cc21)c1ccccc1 (stereo not given)	-0.3	·	·	1.3	·
O=C(NCCc1ccccc1Cl)c1ccc2nc3ccccc3c(=O)n2c1	-0.2	-1.3	-20.1	-1.5	-8.6
CC1CCCCN1CCNC(=O)c1ccc(Cn2c(SCc3ccccc3)nc3cccnc32)cc1 (stereo not given)	-0.1	·	·	-15.3	·
C/C(=N\NC(=O)c1ccc(C)cc1C)c1ccc2c(c1)OCO2	-1.2	-1.2	-3.1	-3.1	-8.1
Cc1cc(C)c2c(CC(=O)Nc3ccc(S(=O)(=O)N4CCCC(C)C4)cc3)coc2c1 (stereo not given)	1.9	·	·	2.6	·
Cc1cc(C(=O)N2CCN(c3cc(Cl)ccc3C)CC2)c2c(C)nn(-c3ccccc3)c2n1	1.0	·	·	6.1	·
Cc1cc(C)cc(C(=O)OCC(=O)N2CCCCCC2)c1	-0.2	1.3	41.8*	-23.4	-0.6
CCCCN(C(=O)c1ccc2c(c1)S(=O)(=O)N=C1CCCCCN12)c1c(N)n(CC(C)C)c(=O)[nH]c1=O	·	-3.1	·	·	-2.2
N/C(=N\OC(=O)c1cccc(Br)c1)c1ccc([N+](=O)[O-])cc1	-0.6	50.6*	0.6	-7.2	13.6
CC(OCCN1CCCC1)(c1ccc(F)cc1)c1ccc(F)cc1	1.2	-10.9	73.2*	-23.7	-11.2
O=[N+]([O-])c1cccc(CN2CCC(Cc3ccccc3)CC2)c1	0.1	-0.7	20.8	-10.7	-34.4
CCN(CC)c1ccc2cc(-c3nc(-c4ccc(OC)cc4)cs3)c(=O)oc2c1	100.6*	?	71.0*	-19.0	24.7
O=c1cc(C(Cl)(Cl)Cl)oc2c1ccc1ccccc12	0.2	9.8	22.7	-6.6	85.2*
O=C(NC1CCN(C(=O)Nc2cccc(Cl)c2)CC1)C1CCCCC1	0.4	-1.6	7.4	0.2	-4.8
CNC(=S)N(CCc1c(C)[nH]c2ccc(F)cc12)Cc1cccnc1	0.4	6.1	-11.1	31.4*	-10.6
CCN(CC)c1ccc(CN(C(=O)c2cccs2)C2CCS(=O)(=O)C2)cc1 (stereo not given)	0.1	-4.6	30.1*	9.1	-14.3
CCNc1nc(NCC)nc(N/N=C/c2ccc(N(C)C)cc2)n1	0.5	-1.2	-21.6	-2.3	-9.0
O=C(Nc1ncc(Cc2ccc(F)cc2)s1)c1ccc2c(c1)CC(c1ccccc1)OC2=O (stereo not given)	0.6	·	·	8.6	·
COc1ccc(CCNC(=O)C(=O)NCC(c2ccco2)S(=O)(=O)c2cccs2)cc1 (stereo not given)	0.0	·	·	1.9	·
O=C(NNC(=S)Nc1ccccc1Cl)c1ccccc1Br	0.7	-9.9	53.4*	0.8	-33.6
O=C(c1ccco1)N1CCN(C(=O)C2CCN(S(=O)(=O)c3cnc[nH]3)CC2)CC1	0.6	-1.9	51.6*	13.1	-19.0
COc1ccccc1NS(=O)(=O)c1cc(C(=O)NCCCN2CCCC2=O)ccc1C	·	-2.4	·	·	3.7
COc1cc2[nH]c(=S)nc(NCc3ccccc3)c2cc1OC	-1.1	9.5	-3.8	5.3	-6.2

Assay outcomes: PubChem, National Center for Advancing Translational Sciences (NCATS)
